M1 ag = human M1 muscarinic receptor agonists, primary screen, Fluo-8 calcium fluorescence, CHO-K1 cells, HTS. CHO-K1 hM1, agonist mode; 0% DMSO, 100% acetylcholine EC100. actives 0.33% (n = 360,000). Muscarinic acetylcholine receptor M1 (Homo sapiens), P11229. activation, % at 3 µM;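 active = activation above the run's mean compound activation plus 3 SD, cut at about 16% in these data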;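 also: peak over basal fluorescence ratio within a 140 s kinetic read after compound addition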
Target sequence (P11229 whole entry, looked up): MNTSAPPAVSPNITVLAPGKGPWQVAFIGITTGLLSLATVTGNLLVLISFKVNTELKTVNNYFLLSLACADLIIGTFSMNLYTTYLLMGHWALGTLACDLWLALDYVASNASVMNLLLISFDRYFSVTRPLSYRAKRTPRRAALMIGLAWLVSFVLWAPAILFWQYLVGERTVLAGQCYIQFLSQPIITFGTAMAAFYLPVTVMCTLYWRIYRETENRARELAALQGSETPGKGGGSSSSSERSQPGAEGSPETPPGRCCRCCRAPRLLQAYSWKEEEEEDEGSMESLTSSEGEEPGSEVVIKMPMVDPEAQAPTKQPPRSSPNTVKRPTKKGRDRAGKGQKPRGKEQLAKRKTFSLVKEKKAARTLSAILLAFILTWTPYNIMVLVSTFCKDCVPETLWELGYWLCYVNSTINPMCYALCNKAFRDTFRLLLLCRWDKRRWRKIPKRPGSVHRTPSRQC
M1 ag parental = counter-screen for M1 agonists: effect in parental CHO-K1 cells; Fluo-8 calcium fluorescence; scaled to maximal ATP response, vehicle zero; activation, % at 3 µM; actives 0.48% (n = 360,000); in the data active = activation above about 15%;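 also: untransfected CHO-K1 host cells lacking M1 receptor as counterscreen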
CHRM1 PAM = human M1 muscarinic receptor positive allosteric modulators, primary screen, CHO-K1 cells, Fluo-8 calcium fluorescence, 1536-well; Muscarinic acetylcholine receptor M1 (Homo sapiens), P11229; CHO-K1 hM1, ACh EC20; 0% = ACh EC20, 100% = maximal ACh; activation, % at 3 µM; actives 0.088% (n = 360,000); in the data active = activation above about 19%, passing the limit was not always enough
M1 PAM parental = nonselective calcium activators in parental CHO-K1 cells, primary screen, counter-screen for M1 PAM project, cell-based, Fluo-8 calcium fluorescence, full deck, 1536-well; ATP EC20; 0% at ATP EC20, 100% at ATP max; activation, % at 3 µM; actives 0.02% (n = 360,000); AID 602247, 2012;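 active = activation above the run cutoff, the mean activation of all test compounds plus 3 SD, cut at about 40% in these data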;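 also: peak over basal fluorescence ratio in a 140 s read after ATP addition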
CHRM1 antagonist = human M1 muscarinic receptor antagonists, primary screen, CHO-K1 cells, Fluo-8 calcium fluorescence, 1536-well; inhibition, % at 3 µM; AID 588852, 2011; actives 1.3% (n = 360,000); CHO-K1 hM1, ACh EC80 antagonist;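 active = percent inhibition above its own plate's cutoff, namely the mean of that plate's compound wells plus 3 SD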;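 also: peak over basal fluorescence ratio during 140 s after agonist addition; 0% = ACh EC80 plus DMSO and 100% = DMSO alone without agonist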
CHO-K1 Ca antag = M1 antagonist counterscreen hit in parental CHO-K1 cells; actives 0.6% (n = 360,000); inhibition, % at 3 µM; AID 602250; ATP-induced calcium, Fluo-8 fluorescence;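 active = inhibition above a per-plate cutoff, the plate's mean sample inhibition plus 3 SD, cut at about 24% in these data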;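 also: 0% = DMSO plus EC80 ATP and 100% = DMSO alone without ATP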
Starred values were filed as active, the others as inactive; . = not tested or not shown. In the library only some 2.3% were active in any assay of this set; here they are far more common.

SMILES	M1 ag	M1 ag parental	CHRM1 PAM	M1 PAM parental	CHRM1 antagonist	CHO-K1 Ca antag
Cc1ccc(OCC(=O)NCCCNC(=O)c2ccccn2)cc1C	-6	1	2	-5	-7	-14
Fc1ccc(CN2CCN(C(c3ccccc3)c3ccccc3)CC2)cc1	-8	0	-27	1	36*	-7
O=C(NCCCN1CCOCC1)c1ccc2c(c1)N(Cc1cccc(Cl)c1)C(=O)CS2	-11	2	-32	-1	65*	-21
Cc1ccccc1NS(=O)(=O)c1c(C(=O)N2CCCCCC2)c(C)n(C)c1C	1	1	1	15	-5	-16
CC(C)CSC1=NSC2=NC(=O)/C(=C\c3coc4ccccc4c3=O)C(=N)N12	143*	107*	-32	-5	60*	60*
O=C1CNC(=O)/C1=C\N1CCN(C(c2ccccc2)c2ccccc2)CC1	-6	1	-26	25	43*	-12
CCOC(=O)c1nn(-c2ccc(F)cc2)c(=O)c2c(N)scc12	-6	0	17	20	-6	-4
NC(=O)C1(Nc2ccc(Br)cc2)CCCC1	1	0	11	11	-15	-3
O=C(c1cc(=O)[nH]c2ccccc12)N1CCN(S(=O)(=O)c2ccc3ccccc3c2)CC1	-1	3	-4	-5	21	26*
O=C(CCNC(=O)c1ccc([N+](=O)[O-])cc1)NCCc1ccccc1	-5	0	11	12	-6	2
O=C(c1ccc2c(c1)OCO2)C1CCCN(Cc2ccc3nsnc3c2)C1 (centres undefined)	-8	1	-27	-10	78*	-18
O=Cc1ccc(N2CCCC2)c([N+](=O)[O-])c1	-7	0	12	23	-7	-14
O=C1NC(=S)S/C1=C\c1cc(Cl)cc(Cl)c1O	40*	37*	-13	0	36*	14
Cc1ccc(S(=O)(=O)N2C[C@H]3[C@H]4C(=O)N(c5ccccc5)C(=O)[C@H]4C[C@H](OC(=O)NCc4ccccc4)[C@@]3(O)C2)cc1	-4	1	-1	0	0	-3
O=C(Nc1ccc(Cc2ccncc2)cc1)C1CCC(N2C(=O)C3C4C=CC(C4)C3C2=O)CC1 (centres undefined)	6	18*	-11	-1	-10	2
O=S(=O)(Nc1nc(-c2sccc2Cl)cs1)c1cc(Cl)ccc1Cl	-1	-1	-2	-6	2	26*
CC(C)CC(N)c1csc(Nc2cc(Oc3ccccc3)ncn2)n1 (centres undefined)	-6	2	-5	-1	-4	6
COCCN(CC(=O)Nc1cccc(C)c1C)C(=O)c1cc(-c2cccs2)nn1-c1ccccc1	-3	4	-11	-20	18	2
CCOc1cccc2cc(C(=O)NCc3cccnc3)c(=O)oc12	-5	0	-5	-9	8	-3
CCOC(=O)N1CCN(CC(O)COc2ccccc2C(C)C)CC1 (centres undefined)	20*	0	-5	-1	-2	5
COCCNC(=O)C1CCC(Cn2c(=S)[nH]c3ccccc3c2=O)CC1 (centres undefined)	1	0	2	-2	1	30*
COc1ccc2sc(N(CCN(C)C)C(=O)c3ccc4ccccc4c3)nc2c1	20*	0	5	13	-6	5
C(=C\c1ccccc1)/CN1CCN(C(c2ccccc2)c2nnnn2C2CCCC2)CC1 (centres undefined)	-5	2	-23	17	54*	-25
CCNC(=S)NNC(=S)NCc1ccccc1	-2	0	-4	5	2	-11
CN1CCN(c2ccc(C(F)(F)F)cc2NC(=O)Nc2ccccc2)CC1	-1	21*	0	6	6	17
SMILES	M1 ag	M1 ag parental	CHRM1 PAM	M1 PAM parental	CHRM1 antagonist	CHO-K1 Ca antag
COc1ccc(CNC(=O)Cn2cc([N+](=O)[O-])cn2)cc1	-2	-1	8	-16	-8	57*
O=C(NCCc1ccccc1)c1cc(-c2ccccc2)c(N2CCOCC2)s1	9	0	11	1	-1	-13
O=C(Nc1ccccc1)c1cc(S(=O)(=O)NCc2ccncc2)ccc1Cl	8	13	-5	-12	20	24*
Cn1c(CCN2CCCCC2)nc2cc(NC(=O)COc3ccc(Cl)cc3)ccc21	-5	0	-12	17	10	-6
CCCCN1C(=O)C(=O)c2cc(Cl)ccc21	-4	0	6	24	-9	-15
N=c1occ(C(=O)c2cc(F)ccc2O)cc1C(=O)NC1CCCCC1	0	5	-11	-15	17	24*
COc1ccc(C(=O)C2CCCN(C(=O)Cn3cncn3)C2)cc1OC (centres undefined)	-2	1	2	-13	-4	-7
COc1cccc(C2=Cc3ccc(F)cc3C(CC(C)=O)N2c2ccc(C#CC3(O)CCCCC3)cc2)c1 (centres undefined)	.	2	.	46*	.	-28
CC(=O)NCCC(=O)Nc1ncc(S(=O)(=O)c2ccc([N+](=O)[O-])cc2)s1	1	1	0	4	3	-1
COc1ccc(C(CNC(=O)c2cc(S(=O)(=O)NCc3ccccc3)ccc2C)N2CCOCC2)cc1 (centres undefined)	3	-1	20	-21	-12	28*
Cc1c(Cc2ccc3c(c2)OCO3)sc(NC(=O)c2cccc3ccccc23)c1C(N)=O	-13	2	-33	19	101*	2
c1ccc(N2CC[N+]3(CCCC3)CC2)nc1	-9	0	-22	11	54*	-8
CS(=O)(=O)NCCOc1ccc(S(=O)(=O)NCCOc2ccccc2)cc1	-6	0	-10	-19	5	32*
CC(C)(C)Nc1c([N+](=O)[O-])c(=O)sc2ccccc12	-3	0	12	18	-9	-1
O=C(c1ccc(CSc2nc3ccncc3[nH]2)cc1)N1CCCCCC1	-5	4	1	17	-1	-15
COc1ccc(-n2c(SC)nc3sc4c(c3c2=O)CCN(C)C4)cc1	-6	0	-2	5	70*	0
Cc1cccc(N/C(N)=N/c2nc(C)c(Cc3ccccc3)c(=O)[nH]2)c1	-2	1	9	18	-7	-17
C[C@H]1CN([C@@H](C)CO)C(=O)CCCn2cc(nn2)CO[C@@H]1CN(C)S(=O)(=O)c1ccc(Oc2ccccc2)cc1	-7	0	10	23	-21	-8

Screening data from PubChem.
